# aSyn 5UTR act: Activators working through SNCA 5'UTR binding (MLPCN). AID 1814. alpha-synuclein 5'UTR reporter, activators screen. hit rate 7.1% among 300,000. activity score, % (tested at 7.5 µM), hits read low; in the data active = activity score below about -60%
# * marks the source's active call; other numbers are inactive results. These entries were drawn from the full list.
SMILES,aSyn 5UTR act
CCn1cc(C(=O)NC(=S)Nc2ccccc2[N+](=O)[O-])cn1,-94*
CCC(=O)Nc1nonc1-c1nc2ccccc2n1Cc1cccc2ccccc12,67
Cc1cc(C(=O)Nc2nc3ccc(Cl)cc3s2)nn1C,-128*
COc1ccc(O)c(C(=O)CC(=O)c2ccccc2C)c1,-100*
Cc1cc(=O)[nH]c(N/N=C/c2cc(C)n(CC(F)(F)F)c2C)n1,-89*
Cc1ccc(/C=N/c2sc3c(c2C(N)=O)CCCC3)o1,-114*
O=C1/C(=N\S(=O)(=O)c2cccs2)C([n+]2ccc(CCCc3ccccc3)cc2)=C([O-])c2ccccc21,91
COc1nc(C)ccc1-c1noc(-c2ccco2)n1,-124*
O=C(Nc1ccccc1F)c1ccc(Cn2cc(Cl)cn2)cc1,-84*
CC(=O)c1cccc(N/C=C\C(=O)c2ccc(C)cc2)c1,-159*
COCCn1c(C)cc(C(=O)COC(=O)c2ccc([N+](=O)[O-])o2)c1C,-90*
O=C(NC(=S)NCc1nc2ccccc2[nH]1)c1ccccc1F,-143*
COc1cccc(C(=O)N=c2sc3cc(S(C)(=O)=O)ccc3n2C)c1,-127*
O=C(Nc1ccc(Cl)cc1)N1CCc2ccccc2C1,-209*
Cc1ccc(C(=O)CSc2nnc3ccccn23)c(C)c1,-74*
COc1cccc(/C=N/n2cnc3ccccc32)c1OC,-191*
Cc1ccc(NCc2nc3ccccc3n2C)cc1C,-113*
CCCc1cc(NC(=O)CCl)n(-c2ccccc2)n1,-79*
Cc1nc2oc(C(=O)c3ccccc3)c(N)c2c2c1COC(C)(C)C2,-83*
COc1ccc(CC(=O)Nc2ccc(-c3cn4ccccc4n3)cc2)cc1,-124*
CCOC(=O)C1CCCN(C(=O)CSCc2ccccc2)C1 (stereo not drawn),-112*
CCOC(=O)c1sc2nc3c(cc2c1N)C(=O)CC(C)(C)C3,-126*
Cc1cccc(NC(=S)c2nc3ccccc3s2)c1,-100*
COc1cccc2c1OC1(CCN(C(C)C)CC1)N1N=C(c3cccnc3)CC21 (stereo not drawn),-78*
NC1=NC(=O)/C(=C\C=C\c2ccccc2)S1,-73*
SMILES,aSyn 5UTR act
CNC(C)C#Cc1ccc2oc3cc(C)c(C)cc3c(=O)c2c1 (stereo not drawn),-196*
Brc1ccc(CNc2ccc3ncccc3c2)cc1,-194*
COc1ccccc1C(=O)NNC(=O)c1ccccc1F,-97*
O=C(Nc1ccc2ncccc2c1)c1cc(Cl)ccc1Cl,-80*
Cc1ccc(N/N=C/C=C/c2ccco2)cc1,-157*
O=C(N/N=C/c1cccc(F)c1)NC1CCCCC1,-76*
Cc1ccc(C2(c3ccc(C)cc3)CC2C(=O)Nc2ccc([N+](=O)[O-])cc2O)cc1 (stereo not drawn),67
COc1ccc(Cc2nc(C(=O)Nc3ccccc3)cs2)cc1,-73*
Cc1ccc(C(=O)CCC(=O)Nc2ccccc2F)cc1,-98*
COc1ccc(N2Nc3n[nH]c(N)c3N2)cc1,-73*
O=c1c2c(nc3c(-c4cccc(Br)c4)c[nH]n13)CCCC2,69
O=[N+]([O-])c1ccc(O)c(NC(=S)Nc2ccccc2)c1,-157*
COc1ccc2sc(NCc3ccccc3)nc2c1,-112*
O=C(NC(C(=O)c1ccccc1)n1ccc(=O)[nH]c1=O)c1ccccc1 (stereo not drawn),-208*
O=C(Nc1ccc(-c2nc3ccccc3s2)c(OC(=O)c2ccccc2)c1)c1ccccc1,-175*
COCC1CCN(C(=O)c2cc(COc3ccc(OC)c4ccccc34)on2)C1 (stereo not drawn),-184*
Cc1c(C(=O)Nc2ccc(Cl)cc2)c2ccccn2c1CCc1ccncc1,-115*
Cc1cccc(OCC(=O)NC(C)C(=O)N/N=C/c2c(OCc3ccccc3)ccc3ccccc23)c1 (stereo not drawn),-138*
C=CC(C)(C)c1c(O)c(CC=C(C)C)c(O)c2c(=O)c3ccc(O)c(O)c3oc12,73
O=C(CSc1ccccc1)NC1CCCCCC1,-82*
c1csc(-c2nc(N3CCCCC3)no2)c1,-137*
Cc1cccc(-n2cnc(C(=O)N/N=C/c3ccccc3)c2)n1,-78*
Cc1cccc2sc(NC(=O)C3CCCO3)nc12 (stereo not drawn),-126*
COc1ccc(/C=C/C(=O)NC(=S)NNC(=O)c2cnccn2)cc1,75
Cc1ccc(OCn2c(=O)sc3ccccc32)cc1,-158*
SMILES,aSyn 5UTR act
O=C(CC(=O)c1ccccc1O)c1ccc(F)cc1,-75*
CC(/C=N\NC(=O)c1cc(C)oc1C)=C\c1ccccc1,-119*
Nc1ccc(NC(=O)NC2CCCCC2)cc1[N+](=O)[O-],-161*
O=c1c(N2CCCCC2)coc2ccccc12,-86*
Cc1csc(NC(=O)c2cnccn2)n1,-105*
Cc1ccc(Cl)cc1Nc1nc(-c2sc(NC(=O)c3ccccc3)nc2C)cs1,-94*
CCc1nnc(NC(=O)C2Cc3ccccc3CN2S(=O)(=O)c2c(C)c(C)cc(C)c2C)s1 (stereo not drawn),-104*
N#CC1=C(SCC(=O)Nc2ccccc2)NC(=O)CC1c1ccco1 (stereo not drawn),-141*
CCOC(=O)c1cn[nH]c1NC(=S)Nc1ccc(Cl)cc1,-66*
O=C(CSc1ncccc1-c1nc2ccccc2[nH]1)N1CCc2ccccc21,-117*
Nc1ccc(C(=O)N/N=C/c2ccccc2)cc1,-140*
